Experimental data taken from PubChem BioAssay AID720533 (National Center for Advancing Translational Sciences (NCATS), 2013).
Values joined by “and” are separate entries in the source; they are usually repeats but may differ in a detail not shown here. Identical values can stand only once. Hit rate of the full screen: of about 18,000 compounds, about 750 (4.2%) were called active. Inconclusive results (about 13%) are left out. The call rests on the fitted dose curve; tested in HEK293 cells. The entries come from a sample that favours actives as a whole. Where a structure was tested more than once in an assay, its records may differ in their call.

Experiment: qHTS for Inhibitors of binding or entry into cells for Lassa Virus
Conditions: Lassa virus pseudotyped entry inhibition, cell-based qHTS; series mostly up to 49.2 µM; activity change, negative = inhibition: at the top concentration
On the % scale 0 is the no-effect control and ±100 the full control effect; potency means the concentration at half of the fitted maximal effect.

Question: Which activity change, negative = inhibition does the source give for COC(=O)C12C[C@@H](C)C3C(C)C(c4ccccc4C31)N2C(=O)C(F)(F)F (some centres not stated) here?
Answer: 4.36% [at 8.59 µM] (inactive)

Question: Which “activity change, negative = inhibition” value does the source give for CCC1(C2CCN(Cc3cccnc3)CC2)NC(=O)N(CC2COc3ccccc3O2)C1=O (configuration not stated) here?
Answer: -0.768% (inactive)

Question: For O[C@H]1CN(CC2CCCCC2)[C@@H](c2ccccc2)C[C@H]1n1cc(-c2ccc(F)cc2)nn1, which “activity change, negative = inhibition” value is on record?
Answer: -22.3% (inactive)

Question: For CCCCN1C[C@H](c2ccc(Br)cc2)[C@@H](CC(=O)Nc2ccc(Br)cc2)C1=O, which “activity change, negative = inhibition” value is on record?
Answer: -23.4% (inactive)

Question: With CN[C@@H]1[C@@H](O)[C@@H](O[C@@H]2[C@H](O)[C@H](O[C@H]3OC(CN)=CC[C@H]3N)[C@@H](N)C[C@H]2N)OCC1(C)O (some centres not stated) as the compound, how does the “activity change, negative = inhibition” value read?
Answer: -1.11% (inactive)

Question: For COC1CC(OC2CC[C@@]3(C=O)C4CC[C@]5(C)C(C6=CC(=O)OC6)CC[C@@]5(O)C4CC[C@]3(O)C2)OC(C)C1O (some centres not stated), which Potency is on record?
Answer: 0.282 µM (active)

Question: With CC1(C)S[C@@H]2[C@H](N=CN3CCCCCC3)C(=O)N2[C@H]1C(=O)O as the compound, how does the “activity change, negative = inhibition” value read?
Answer: 3.64% (inactive)

Question: Which activity change, negative = inhibition does the source give for C=CC1=C2C=C(C3CC3)N(C(CO)CO)C=C2C(=O)C(C)(OC(=O)c2ccco2)C1=O (configuration not stated) here?
Answer: 4.32% [at 8.59 µM] (inactive)

Question: With COc1ccc(-n2c(CNC(=O)c3cc(C(F)(F)F)ccc3Cl)nnc2SC)cc1 as the compound, how does the “activity change, negative = inhibition” value read?
Answer: 0.159% (inactive)

Question: For CCCCCCCCCCCC(=O)O[C@H](CC(=O)O)C[N+](C)(C)C, which “activity change, negative = inhibition” value is on record?
Answer: -5.17% (inactive)

Question: Which “activity change, negative = inhibition” value does the source give for CC(C)[C@@H](CC(=O)N[C@@H]1CCNC[C@H]1C(=O)N[C@H](CC(=O)N[C@@H](CCC(=O)O)CC(=O)O)Cc1ccccc1)NC(=O)C[C@H](CO)NC(=O)[C@@H]1CNCC[C@H]1N here?
Answer: -0.433% (inactive)

Question: For O=c1[nH]c(=O)c2nc3ccccc3nc2[nH]1, which “activity change, negative = inhibition” value is on record?
Answer: 4.84% (inactive)

Question: Which Potency does the source give for COc1ccc(C[C@H](N)C(=O)N[C@@H]2[C@H](O)[C@H](n3cnc4c(N(C)C)ncnc43)O[C@@H]2CO)cc1 here?
Answer: 2.51 µM (active)

Question: For C[C@H]1Cc2c(-c3ccccc3)nc3c(c2CO1)CN(S(=O)(=O)c1ccc(Cl)c2nonc12)CC3, which activity change, negative = inhibition is on record?
Answer: -12.5% [at 8.59 µM] (inactive)

Question: With CS(=O)(=O)c1ccc(Oc2nccc(-c3c(-c4ccc(F)cc4)ncn3C3CCNCC3)n2)cc1 as the compound, how does the “activity change, negative = inhibition” value read?
Answer: -23.2% (inactive)

Question: Which Potency does the source give for CC[C@]1(O)C[C@@H]2CN(CCc3c([nH]c4ccccc34)[C@@](C(=O)OC)(c3cc4c(cc3OC)N(C)[C@H]3[C@@](O)(C(=O)OC)[C@H](OC(C)=O)[C@]5(CC)C=CCN6CC[C@]43[C@@H]65)C2)C1 here?
Answer: inactive and 22.4 µM (active)

Question: Which “activity change, negative = inhibition” value does the source give for O=C(C1CCCCC1)N1C[C@@H](n2cc(C3CC3)nn2)[C@@H](O)C[C@@H]1c1ccccc1 here?
Answer: 14.9% (inactive)

Question: For CCCCCCCC/C=C\CCCCCCCC(=O)NCC(=O)O, which “activity change, negative = inhibition” value is on record?
Answer: -9.14% (inactive)

Question: With COc1ccc(CCC(=O)c2c(O)cc(OC3OC(CO)C(O)C(O)C3O[C@@H]3OC(C)C(O)C(O)C3O)cc2O)cc1O (some centres not stated) as the compound, how does the “activity change, negative = inhibition” value read?
Answer: -1.94% (inactive)

Question: With C[C@H]1CCC[C@@]2(C)CCCC[C@]12O as the compound, how does the “activity change, negative = inhibition” value read?
Answer: -4.17% (inactive)

Question: With CO[C@@H]1C[C@@H](C[C@H]2CC[C@H](C)[C@@H]([C@@H](C)C(=O)O)O2)O[C@]2(O[C@](C)([C@H]3CC[C@@](C)(C4OC([C@H]5O[C@@](O)(CO)[C@H](C)C[C@@H]5C)C[C@@H]4C)O3)C[C@H]2C)[C@@H]1C (some centres not stated) as the compound, how does the Potency read?
Answer: 3.16 µM (active)

Question: With CCOC(=O)[C@H](CCc1ccccc1)N[C@@H](C)C(=O)N1CC2(C[C@H]1C(=O)O)SCCS2 as the compound, how does the “activity change, negative = inhibition” value read?
Answer: -3.33% (inactive)

Question: With O=c1cc(CN2CCCCCCC2)c2c(ccc3ccccc32)o1 as the compound, how does the “activity change, negative = inhibition” value read?
Answer: -12.8% (inactive)

Question: For CCCCC[C@H](O)/C=C/[C@@H]1[C@@H](CC(=O)CCC(=O)O)[C@@H](O)C[C@H]1O, which “activity change, negative = inhibition” value is on record?
Answer: -8.8% (inactive)

Question: Which activity change, negative = inhibition does the source give for COc1ccccc1N1CCN(CCN2C(=O)c3ccccc3C(C)(C)C2=O)CC1 here?
Answer: inactive

Question: For C#C[C@]1(O)CC[C@H]2[C@@H]3CCC4=CC(=O)CC[C@@H]4[C@H]3CC[C@@]21CC, which “activity change, negative = inhibition” value is on record?
Answer: -26.1% (inactive)

Question: With Fc1ccc(Cl)cc1-c1nc(Nc2ccncc2)c2nccnc2n1 as the compound, how does the “activity change, negative = inhibition” value read?
Answer: -20.8% (inactive)

Question: With C=CC1=C2C=C(C3CC3)N(CC(C)C)C=C2C(=O)C(C)(OC(=O)c2ccco2)C1=O (configuration not stated) as the compound, how does the activity change, negative = inhibition read?
Answer: -4.02% [at 8.59 µM] (inactive)

Question: For COc1ccc(C2=C(N3CCc4ccccc43)C(=O)NC2=O)cc1, which “activity change, negative = inhibition” value is on record?
Answer: -26.5% (inactive)

Question: Which Potency does the source give for O=C(Nc1cccc(C(F)(F)F)c1)c1cc(Br)cc(Br)c1O here?
Answer: 3.98 µM (active)

Question: For COc1ccc(O[C@H]2C=C[C@@H](c3ccccc3)O[C@H]2CON=C[C@@H](C)[C@H](OCc2ccccc2)C(C)C)cc1, which activity change, negative = inhibition is on record?
Answer: -25.5% [at 8.59 µM] (inactive)

Question: For Cc1cccc(CNC(=O)c2cnn(-c3nccc(-c4ccccc4F)n3)c2C2CC2)n1, which “activity change, negative = inhibition” value is on record?
Answer: -0.396% (inactive)

Question: Which activity change, negative = inhibition does the source give for COCC(=O)Nc1cc(C(=O)N2CCCC(c3ccccc3)CC2)c2c(c1)nc(-c1ccncc1)n2C (configuration not stated) here?
Answer: inactive

Question: Which Potency does the source give for CC[C@H]1CN2CCc3cc(OC)c(OC)cc3[C@@H]2C[C@@H]1C[C@H]1NCCc2cc(OC)c(OC)cc21 here?
Answer: 0.1 µM (active)

Question: With C[C@H]1Cc2c(COc3ccccc3)nc3c(c2CO1)CN(C(=O)Nc1cccc(C#N)c1)CC3 as the compound, how does the activity change, negative = inhibition read?
Answer: -15.7% [at 8.59 µM] (inactive) and -11.7% [at 8.59 µM] (inactive)

Question: With CCC1CN(CCNC(=O)c2ccsc2)Cc2cc(OC)ccc2O1 (configuration not stated) as the compound, how does the “activity change, negative = inhibition” value read?
Answer: -13.6% (inactive)

Question: Which “activity change, negative = inhibition” value does the source give for CC1=C(/C=C/C(C)=C/C=C/C(C)=C/C=C/C=C(C)/C=C/C=C(C)/C=C/C2=C(C)CCCC2(C)C)C(C)(C)CCC1 here?
Answer: 9.81% (inactive)

Question: Which activity change, negative = inhibition does the source give for COc1ccccc1-c1nc(NCCNC(C)=O)c2ccccc2n1 here?
Answer: inactive

Question: With CC(O)(COc1ccccc1)c1ccc2c(c1)CN(Cc1cn[nH]c1-c1ccc(F)cc1)CCO2 (configuration not stated) as the compound, how does the “activity change, negative = inhibition” value read?
Answer: -20.1% (inactive)

Question: Which Potency does the source give for CC(=O)Oc1ccccc1C(=O)Nc1ncc([N+](=O)[O-])s1 here?
Answer: 7.94 µM (active)

Question: With CC1C(O)CC2C(C(=O)O)=CO[C@@H](O[C@H]3OC(CO)C(O)C(O)C3O)C21 (some centres not stated) as the compound, how does the “activity change, negative = inhibition” value read?
Answer: -0.42% (inactive)

Question: For Oc1c(Cl)cc(Cl)c(Cl)c1Cc1c(O)c(Cl)cc(Cl)c1Cl, which Potency is on record?
Answer: 6.31 µM (active)

Question: For Fc1ccc(C(OCCN2CCN(C/C=C\c3ccccc3)CC2)c2ccc(F)cc2)cc1, which Potency is on record?
Answer: 28.2 µM (active)

Question: With C=C(C)C1CC=C(CO)CC1 (configuration not stated) as the compound, how does the “activity change, negative = inhibition” value read?
Answer: -12% (inactive)

Question: Which “activity change, negative = inhibition” value does the source give for CN1CCCCCC1C(=O)NCCN1Cc2ccccc2OC(c2ccsc2)C1 (configuration not stated) here?
Answer: 4.6% (inactive)

Question: Which “activity change, negative = inhibition” value does the source give for CCCc1c2oc(C(=O)O)cc(=O)c2cc2c(=O)cc(C(=O)O)n(CC)c12 here?
Answer: -11.3% (inactive)

Question: With CCN(CC)CCCN=C1NC(c2ccccc2)C(C(=O)OC)=C(C)N1CC (configuration not stated) as the compound, how does the activity change, negative = inhibition read?
Answer: 9.38% [at 8.59 µM] (inactive)
